In the library only some 5.6% were active in any assay of this set; here they are far more common.
ALR inh = blocks human ALR sulfhydryl oxidase activity; P55789; purified ALR, DTT oxidation, H2O2 HRP-luminol luminescence; inhibition, % (concentration not given with the values); 3.8% of 290,000 active;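 active means mean replicate inhibition above about 79%, with every replicate also reaching it, limit read from the data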
Target sequence (P55789 whole entry, looked up): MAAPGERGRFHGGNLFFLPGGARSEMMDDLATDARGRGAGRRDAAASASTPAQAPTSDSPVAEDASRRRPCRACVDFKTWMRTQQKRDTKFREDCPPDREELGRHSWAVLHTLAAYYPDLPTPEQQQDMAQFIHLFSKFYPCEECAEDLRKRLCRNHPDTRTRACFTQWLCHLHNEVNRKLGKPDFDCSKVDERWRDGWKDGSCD
PHOSPHO1 inh = blocks human PHOSPHO1 phosphatase activity; Q8TCT1; 1.1% of 290,000 active; inhibition, % at 13.3 µM; AID 1565; recombinant PHOSPHO1, absorbance phosphatase assay; in the data active means inhibition above about 60%
Target sequence (Q8TCT1 whole entry, looked up): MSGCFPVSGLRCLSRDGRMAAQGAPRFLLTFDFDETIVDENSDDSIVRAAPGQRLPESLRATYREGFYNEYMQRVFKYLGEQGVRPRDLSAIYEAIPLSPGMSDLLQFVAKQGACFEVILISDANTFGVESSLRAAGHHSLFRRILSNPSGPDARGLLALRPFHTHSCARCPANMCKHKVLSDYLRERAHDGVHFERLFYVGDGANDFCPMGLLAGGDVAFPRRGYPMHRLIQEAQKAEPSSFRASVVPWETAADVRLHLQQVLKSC
PfM18AAP inh = blocks P. falciparum M18 aspartyl aminopeptidase | recombinant PfM18AAP, H-Glu-NHMec fluorogenic cleavage | inhibition, % at 7.35 µM | 1.2% of 290,000 active | AID 1822;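 active means inhibition above the campaign mean inhibition over all tested compounds plus 3 SD, cut at about 28% in these data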
Cardio protect = protects H9c2 cardiomyocytes from peroxide injury; 0.63% of 360,000 active; AID 588492; H2O2 injury protection, ATPLite, 2 h; protection from H2O2 cell death, % at 20 µM;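 active means compounds giving at least 50% protection of heart cells from peroxide-induced death in the single-dose screen, raw or plate-pattern-corrected value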
PfGluPho inh = PfG6PD (Plasmodium falciparum) enzyme inhibition. PfGluPho enzyme, NADPH resazurin-diaphorase fluorescence. 0.78% of 350,000 active. AID 504690. inhibition, % at 20 µM;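 active means inhibition reaching at least a set limit at 20 µM in the primary screen, cut at about 59% in these data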
A number is an active result; i = inactive; nt = no result given.

SMILES	ALR inh	PHOSPHO1 inh	PfM18AAP inh	Cardio protect	PfGluPho inh
CC(=O)Nc1ccc(NCCc2cccs2)cc1	nt	nt	nt	i	nt
COc1ccccc1CCNC(=O)C1CC(=O)N(c2ccccc2F)C1 (configuration not stated)	nt	nt	nt	i	i
COC(=O)C(CC(=O)c1ccc(Br)cc1)n1cccn1 (configuration not stated)	i	i	i	i	i
CCOC(=O)N1CCN(C(=O)CCCn2nnnc2CN2CCC(C)CC2)CC1	i	i	i	i	i
CCn1c(CSCc2ccc(F)cc2)nnc1SCC(=O)NCc1ccccc1	i	64	i	i	i
COCCn1c(C)cc(C(=O)CSc2ccc3ccccc3n2)c1C	i	69	i	i	i
CCOc1ccc(NC(=O)N(c2ccccc2)c2ccccc2)cc1	i	nt	i	i	i
Cc1ccc(C(=O)OCC(=O)Nc2cc(Cl)ccc2C#N)o1	nt	nt	nt	i	i
COc1ccc(-c2ccc(CCC(=O)O)n2NC(=O)c2ccc(O)cc2)cc1	98	63	i	i	i
CCCc1cc(=O)[nH]c(SCC(=O)Nc2sc3c(c2C#N)CCC(C)C3)n1 (configuration not stated)	89.3	i	i	i	i
Cc1noc2ncnc(Sc3ccc(Cl)cc3)c12	79.6	i	i	i	i
CC(=O)Nc1cccc(-c2ccnc3c2CC(C(=O)Nc2ccc(C(C)C)cc2)O3)c1 (configuration not stated)	nt	nt	nt	i	nt
COc1ccc2c(C)c(CC(=O)N3CCN(C(=O)C4COc5ccccc5O4)CC3)c(=O)oc2c1 (configuration not stated)	i	64	i	i	i
CCCCN(CCCNC(=O)C1CCN(S(=O)(=O)CC)CC1)c1ccccc1	99	i	i	i	i
CCOc1ccc2nc(SCC(=O)N(C)C3CCS(=O)(=O)C3)[nH]c2c1 (configuration not stated)	nt	100	i	i	i
Cc1ccn2c(NC3CCCCC3)c(C)nc2c1	95.2	i	i	i	i
CCOc1ccccc1-c1nnc(SCC(=O)NC2(C#N)CCCC2)o1	i	nt	nt	i	i
CS(=O)(=O)C1=NSC2=NC(=O)/C(=C\c3cccn3-c3ccccc3Cl)C(=N)N21	i	i	i	i	i
Cc1ccc(S(=O)(=O)n2cnc3ccccc32)cc1[N+](=O)[O-]	i	i	i	i	i
CCN(c1ccc(NC(=O)COC(=O)c2ccc(S(=O)(=O)N3CCCC3)cc2)cc1)C(C)C	i	104	i	i	i
O=C(CSC1=Nc2ccccc2C2CC=NN12)Nc1ccc(F)cc1Cl (configuration not stated)	i	i	i	i	i
Cc1nnc(NC(=O)c2ccccc2F)s1	i	i	i	i	i
CC1CC2(CC(C)(C(=O)CSc3nc4ccccc4s3)OC2=O)C(=O)O1 (configuration not stated)	98	i	i	i	i
CN(C)CCn1c(NCc2ccc3c(c2)OCO3)nc2ccccc21	i	i	i	i	i
O=C(COc1ccccc1)NCCSCc1ccco1	82	i	i	i	i
SMILES	ALR inh	PHOSPHO1 inh	PfM18AAP inh	Cardio protect	PfGluPho inh
Oc1ccc(Nc2nc3ccccc3nc2Nc2ccc(O)cc2)cc1	95.8	99.8	i	i	i
CC1=NN2C(=N)/C(=C\c3cc(C)n(Cc4ccccc4)c3C)C(=O)N=C2S1	97	i	i	i	i
COc1ccc2[nH]c(=O)c(CN(CCc3ccccc3)Cc3nnnn3CC3CCCO3)cc2c1 (configuration not stated)	i	i	i	76	i
COc1ccc(NC(=O)CC2Nc3cccc4cccc(c34)NC2=O)cc1 (configuration not stated)	100	i	i	i	i
CN(C)C(=O)CCc1ccc2c3c([nH]c2c1)[C@]1(C)[C@@H](C(=O)N2CCOCC2)C[C@H](CC(=O)NCCN2CCOCC2)C(=O)N1CC3	nt	nt	nt	i	i
COC1=CC(=Cc2c(N)n3nc(CC(=O)N4CCOCC4)sc3nc2=O)C=C(OC)C1=O	i	i	i	i	i
O=C(NCCN1CCCc2ccccc21)C1CCC(=O)N(CCc2ccccc2)C1 (configuration not stated)	86	i	i	i	i
O=C(/C=C/c1ccc(O)c([N+](=O)[O-])c1)c1ccc2ccccc2c1	i	i	i	i	i
CCOC(=O)CSc1nc(Cc2ccccc2)nc2ccccc12	i	i	i	i	i
N/C(Cn1cncn1)=N\NC(=O)C(=O)Nc1ccc(Cl)cc1Cl	i	60	i	i	i
COC(=O)CSc1nc2nc(C)c(Br)cc2[nH]1	i	73	i	i	i
O=C(/C=C/c1ccccc1Cl)c1ccccc(=O)c1O	i	i	i	69.9	i
CCCN1C(=O)c2ccccc2NC1c1ccc(O)c(OCC)c1 (configuration not stated)	86	i	i	i	i
CCc1ccc(N=C2NC(=O)/C(=C/c3ccc(OCC(=O)O)c(OC)c3)S2)cc1	nt	i	i	i	i
Cc1cccc(-c2nc(CS(=O)CC(=O)NC3CCCCC3)c(C)o2)c1 (configuration not stated)	99	i	i	i	i
CN(C)CCCNc1ccc(-c2nn(C)c(=O)c3ccccc23)cc1[N+](=O)[O-]	i	i	i	i	i
FC(F)(F)C1=CC(c2ccc(Br)cc2)=NCCN1	100	i	i	i	i
O=C(CCCSc1nc2ccccc2[nH]1)N1CCN(c2ccccc2)CC1	i	i	i	i	i
Cc1occc1C(=O)NCCCCc1ccccc1	98	i	i	i	i
COc1ccccc1CNC(=O)Nc1cccs1	97.4	i	i	i	i
CCOC(=O)C1CCN(Cc2cnc(Oc3ccc(N)cc3)s2)CC1	98	i	i	i	i
CCOc1ccc(Br)cc1S(=O)(=O)NC1=NCCCCC1	i	nt	nt	i	i
NC(=O)N=Nc1c2[nH]c3ccccc3nc-2c2ccccc12	i	i	i	59.6	i
c1ccc(N=C2SCCCS2)cc1	nt	nt	nt	i	i
CCOC(=O)C1=NN(c2ccc(Cl)cc2)C(=O)C1	i	i	i	i	i
SMILES	ALR inh	PHOSPHO1 inh	PfM18AAP inh	Cardio protect	PfGluPho inh
O=C(NNC(=O)c1ccccc1O)c1ccc(Cl)c(S(=O)(=O)N2CCCCC2)c1	97	nt	nt	i	i
O=C(CCn1c(=O)oc2ccccc21)n1c(=O)oc2ccccc21	96	i	i	i	i
COc1ccccc1CN1CC(C(=O)N2CCOCC2)CCC1=O (configuration not stated)	i	i	i	i	i
COc1cc(/C=C2/C(=O)c3cccc([N+](=O)[O-])c3C2=O)c(Br)cc1O	nt	i	29.7	i	i
CCOc1ccc(C(C)=O)cc1COc1cccnc1[N+](=O)[O-]	i	i	i	i	i
O=C(O)c1cc(NCc2ccc(F)cc2)ccc1N1CCOCC1	97	i	i	i	i
CCCN1CCCc2cc(CN)ccc21	100	i	i	i	66
NCCCCCc1cn(CC(=O)NCCCCCCCCCCC(=O)N2CCNCC2)nn1	i	nt	nt	i	i
COc1cccc(N2CCN(c3ccc4nnc(CCC(=O)Nc5cccc(C(C)=O)c5)n4n3)CC2)c1	i	i	i	i	i
Cc1cccc(NC(=O)CNC(=O)[C@H]2O[C@@H](n3ccc(N)nc3=O)[C@H](O)[C@@H]2O)c1C	nt	nt	nt	i	nt
COC(=O)CC1C(=O)NCCN1C(=O)CSc1nc2ccccc2s1 (configuration not stated)	99	i	i	i	i

Screening data from PubChem.
